# Measured values as given in PubChem BioAssay (NCATS).
# Inconclusive results are not listed. The source made the active and inactive calls. Calls follow the shape of the full dose curve.
# Test: Primary qHTS to identify inhibitors of SARS-CoV-2 cell entry (AID 1645846); also: nearly all actives have a fitted effect of over 45% in size
# Details: SARS-CoV-2 pseudovirus cell entry assay, luminescence; activity change, negative = inhibition: at 57.1 µM (top of the series) unless noted
# Procedure, shortened: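 Using luciferase-reporting pseudoviruses carrying Wuhan-Hu-1 spike, the screen tracks entry into stably ACE2-expressing cells over 48 hr. Activity is expressed relative to spike particles versus particles lacking any fusion protein.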
# Potency is read from the fitted curve at half-maximal effect.
SMILES,"activity change, negative = inhibition",Potency,outcome
CNC(=O)c1c(-c2ccc(F)cc2)oc2cc(N(CCO)S(C)(=O)=O)c(C3CC3)cc12,-3.84%,,
Cc1ccc(S(=O)(=O)Cc2nc(-c3ccc(C(=O)NCc4cccnc4)cc3)oc2C)cc1,-96.2%,,
O=C1NC(=O)[C@@H](c2cn3c4c(cccc24)CCC3)[C@@H]1c1c[nH]c2ccccc12,-73.3%,,
O=C(O)C[C@H]1CCc2c1[nH]c1ccc(OCc3ccc(C4CCCC4)c(C(F)(F)F)c3)cc21,-95.5%,,
O=C(/C=C/c1ccc(/C=C/C(=O)Nc2ccc(C3=NCCN3)cc2)cc1)Nc1ccc(C2=NCCN2)cc1,-24.3% [at 5.25 µM],,
CC(C)(C)c1[nH]cnc1/C=c1\[nH]c(=O)/c(=C/c2ccccc2)[nH]c1=O,-98.3%,,
CNC(=O)c1ccc(Nc2ncc(C(F)(F)F)c(NCc3nccnc3N(C)S(C)(=O)=O)n2)cc1,,0.891 µM (active),
COc1nnc2ccc(N3CCC(c4ccc(OCCN5CCN(C)C(=O)[C@H]5C)cc4)CC3)nn12,,,inactive
COc1cc2c(NC3CCN(CC4CCCCC4)CC3)nc(N3CCCN(C(C)C)CC3)nc2cc1OCCCN1CCCCC1,,3.16 µM (active),
CN(C)C/C=C/C(=O)Nc1cccc(C(=O)Nc2cccc(Nc3ncc(Cl)c(-c4c[nH]c5ccccc45)n3)c2)c1,,3.16 µM (active),
Nc1nc(N)c2nc(-c3cccc(Cl)c3)c(N)nc2n1,1.13%,,
C=CC(=O)Nc1cccc(C)c1Nc1ncc2cc(-c3c(Cl)c(OC)cc(OC)c3Cl)ccc2n1,-95%,,
C[C@@H]1COCCN1c1cc(C2(S(C)(=N)=O)CC2)nc(-c2ccnc3[nH]ccc23)n1 (stereo partly drawn),,10 µM (active),
